Measured values: PubChem BioAssay AID1159580 (chemical genetic matrix, 2015)
Values joined by “and” are separate entries in the source; they are usually repeats but may differ in a detail not shown here. Equal values may be shown once. The campaign covered roughly 5,500 compounds. About 2,000 (36%) were called active. Inconclusive results (about 18%) are left out. Rule as the data show it: active = normalized growth mostly below about 0.91 (no sharp cut-off); inconclusive = no clear call, values can overlap the other calls; inactive = mostly above about 0.92. The list shows a part of the results.

Assay: chemical genetic growth profiling, strain panel (AID 1159580);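 also: tested at 20 µM; growth read once vehicle control cultures reached saturation at 30 °C; 1 = growth at the plate median or of vehicle wells; lower values mean less growth of the strain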
Details: S. cerevisiae deletion strains, growth OD

Measured: normalized growth

NC(=O)c1ccc([N+](=O)[O-])cc1Cl
inactive: locus YAL013W, strain DEP1, active compounds read low 0.983 | locus YAL021C, strain ccr4, active compounds read low 0.97 | locus YAL026C, strain drs2, active compounds read low 0.968 | locus YAL030W, strain snc1, active compounds read low 0.997 | locus YBL061C, strain skt5, active compounds read low 0.983 | locus YBR009C, strain hhf1, active compounds read low 0.953 | locus YBR021W, strain FUR4, active compounds read low 1.02 | locus YBR023C, strain chs3, active compounds read low 0.985 | locus YBR171W, strain sec66, active compounds read low 0.981 | locus YBR229C, strain ROT2, active compounds read low 0.95 | locus YBR231C, strain swc5, active compounds read low 1.01 | locus YBR279W, strain paf1, active compounds read low 0.988 | locus YCL011C, strain gbp2, active compounds read low 0.929 | locus YCL016C, strain dcc1, active compounds read low 0.951 | locus YCL029C, strain bik1, active compounds read low 0.977 | locus YCL069W, strain vba3, active compounds read low 0.984 | locus YCR088W, strain abp1, active compounds read low 0.994 | locus YDL005C, strain med2, active compounds read low 0.985 | locus YDL035C, strain GPR1, active compounds read low 0.98 | locus YDL040C, strain nat1, active compounds read low 0.992 | locus YDL074C, strain BRE1, active compounds read low 0.956 | locus YDL101C, strain DUN1, active compounds read low 0.943 | locus YDL134C, strain PPH21, active compounds read low 0.982 | locus YDL185W, strain tfp1, active compounds read low 0.981 | locus YDL192W, strain arf1, active compounds read low 0.982 | locus YDR001C, strain nth1, active compounds read low 0.965 | locus YDR069C, strain doa4, active compounds read low 0.971 | locus YDR101C, strain arx1, active compounds read low 0.991 | locus YDR137W, strain rgp1, active compounds read low 0.929 | locus YDR150W, strain NUM1, active compounds read low 0.965 | locus YDR159W, strain sac3, active compounds read low 0.931 | locus YDR162C, strain NBP2, active compounds read low 0.945 | locus YDR195W, strain ref2 1.02 | locus YDR297W, strain sur2, active compounds read low 0.978 | locus YDR318W, strain mcm21, active compounds read low 0.995 | locus YDR334W, strain swr1, active compounds read low 0.979 | locus YDR335W, strain msn5, active compounds read low 0.981 | locus YDR388W, active compounds read low 0.984 | locus YDR392W, strain spt3, active compounds read low 0.942 | locus YDR502C, strain sam2, active compounds read low 0.973 | locus YEL003W, strain gim4, active compounds read low 1.01 | locus YEL037C, strain rad23, active compounds read low 0.983 | locus YEL061C, strain CIN8 (second series), active compounds read low 0.979 | locus YEL061C, strain CIN8, active compounds read low 0.976 | locus YER015W, strain faa2, active compounds read low 0.988 | locus YER016W, strain bim1, active compounds read low 0.969 | locus YER110C, active compounds read low 0.978 | locus YER111C, strain swi4, active compounds read low 0.988 | locus YER155C, strain BEM2 (second series), active compounds read low 1.05 | locus YER155C, strain BEM2, active compounds read low 0.984 | locus YER167W, strain BCK2, active compounds read low 0.978 | locus YFR010W, strain ubp6, active compounds read low 0.975 | locus YGL078C, strain dbp3, active compounds read low 0.965 | locus YGL086W, strain mad1, active compounds read low 0.998 | locus YGL167C, strain pmr1, active compounds read low 0.978 | locus YGL173C, strain kem1, active compounds read low 0.99 | locus YGL227W, strain vid30, active compounds read low 0.991 | locus YGL240W, strain doc1, active compounds read low 0.995 | locus YGL248W, strain PDE1, active compounds read low 0.973 | locus YGL253W, strain hxk2, active compounds read low 0.971 | locus YGR078C, strain PAC10, active compounds read low 0.979 | locus YGR135W, strain pre9, active compounds read low 0.971 | locus YGR229C, strain SMI1, active compounds read low 0.974 | locus YGR252W, strain gcn5, active compounds read low 1 | locus YHR013C, strain ard1, active compounds read low 0.936 | locus YHR027C, strain rpn1, active compounds read low 0.968 | locus YHR030C, strain SLT2, active compounds read low 0.985 and 0.977 | locus YHR079C, strain IRE1 (second series), active compounds read low 0.977 | locus YHR079C, strain IRE1, active compounds read low 0.974 | locus YHR094C, strain hxt1, active compounds read low 0.989 | locus YHR129C, strain ARP1, active compounds read low 0.997 | locus YHR142W, strain chs7, active compounds read low 0.982 | locus YHR200W, strain rpn10, active compounds read low 0.981 | locus YIL066C, strain RNR3, active compounds read low 0.976 | locus YIL073C, strain SPO22, active compounds read low 0.95 | locus YIL125W, strain kgd1, active compounds read low 0.989 | locus YIR030C, strain dcg1, active compounds read low 0.972 | locus YJL092W, strain hpr5, active compounds read low 0.988 | locus YJL095W, strain BCK1 (second series), active compounds read low 0.969 | locus YJL095W, strain BCK1, active compounds read low 0.995 and 0.957 | locus YJL115W, strain asf1, active compounds read low 0.986 | locus YJL129C, strain trk1, active compounds read low 1.02 | locus YJL134W, strain LCB3, active compounds read low 0.975 | locus YJL154C, strain vps35, active compounds read low 0.98 | locus YJL164C, strain tpk1, active compounds read low 0.933 | locus YJL166W, strain qcr8, active compounds read low 1.01 | locus YJL168C, strain set2, active compounds read low 0.982 | locus YJL187C, strain SWE1 (second series), active compounds read low 0.972 | locus YJR043C, strain POL32, active compounds read low 0.993 | locus YJR066W, strain TOR1, active compounds read low 0.944 | locus YJR075W, strain HOC1, active compounds read low 0.969
